In PubChem BioAssay (EPA / NIEHS):
Calls of active or inactive are those of the source. The calls were made as follows: active = hit-call score of the fitted dose curve at least 0.9, where 1 is the maximum; inactive = score below 0.9.

Tests used:
Details in all cases: mRNA level, 48 h; actives raise or lower the signal
[1] = read-out: Early growth response protein 1 (EGR1) transcription factor, EGR1 (gene 1958); experiment: LTEA_HepaRG_EGR1: Life Technologies and Expression Analysis (LTEA) Assay for Early growth response protein 1 (EGR1) transcription factor using HepaRG (AID 2283490)
How it was run: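 HepaRG, 48 h exposure, 8-pt half-log series from 100 uM, 0.5% DMSO vehicle; EGR1 transcript by TaqMan qRT-PCR (Fluidigm array), housekeeping-normalized; bidirectional fit relative to DMSO baseline.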

[2] = read-out: Cytochrome P450 3A7 (Homo sapiens) (UniProt P24462); experiment: LTEA_HepaRG_CYP3A7: Life Technologies and Expression Analysis (LTEA) Assay for CYP3A7 using HepaRG (AID 2283492)
How it was run: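 CYP3A7 transcript levels were read by TaqMan qRT-PCR on Fluidigm arrays after 48 h chemical exposure of human HepaRG cells, with housekeeping-gene normalisation. Eight half-log concentrations up to 100 uM in 0.5% DMSO were tested in duplicate.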

[3] = read-out: CYP3A5 (gene 1577); experiment: LTEA_HepaRG_CYP3A5: Life Technologies and Expression Analysis (LTEA) Assay for CYP3A5 using HepaRG (AID 2283493)
How it was run: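 mRNA levels were quantified by qRT-PCR on Fluidigm arrays and normalized to three housekeeping genes. Differentiated HepaRG cells received 48 h exposure (top 100 uM, half-log steps, 0.5% DMSO vehicle, duplicate); bidirectional fitting versus DMSO.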

[4] = read-out: Fatty Acid-Binding Protein 1 (FABP1), FABP1 (gene 2168); experiment: LTEA_HepaRG_FABP1: Life Technologies and Expression Analysis (LTEA) Assay for Fatty Acid-Binding Protein 1 (FABP1) using HepaRG (AID 2283494)
How it was run: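 qRT-PCR readout of FABP1 transcript (normalized to three housekeeping genes) after 48 h chemical exposure of HepaRG cells; eight concentrations, half-log steps, max 100 uM, 0.5% DMSO vehicle; gain or loss fitted relative to DMSO baseline.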

[5] = read-out: Cytochrome P450 4A22 (Homo sapiens) (UniProt Q5TCH4); experiment: LTEA_HepaRG_CYP4A22: Life Technologies and Expression Analysis (LTEA) Assay for Cytochrome P450 4A22 (CYP4A22) using HepaRG (AID 2283495)
How it was run: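 HepaRG, 48 h post-plating -> serum-free induction medium; dosed 48 h, duplicate, 8 conc. (100 uM top, half-log), 0.5% DMSO. Readout: CYP4A22 mRNA by qRT-PCR, ACTB/GAPDH/POLR2A normalization; gain/loss fit relative to DMSO.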

[6] = read-out: Cytochrome P450 7A1 (Homo sapiens) (UniProt P22680); experiment: LTEA_HepaRG_CYP7A1: Life Technologies and Expression Analysis (LTEA) Assay for Cytochrome P450 7A1 (CYP7A1) using HepaRG (AID 2283496)
How it was run: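 HepaRG, 48 h exposure, 8-pt half-log series from 100 uM, 0.5% DMSO vehicle, duplicates. Readout: TaqMan qRT-PCR mRNA vs three housekeeping genes; bidirectional curve fit against DMSO baseline.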

[7] = read-out: Glutathione S-Transferase (GSTA2), GSTA2 (gene 2939); experiment: LTEA_HepaRG_GSTA2: Life Technologies and Expression Analysis (LTEA) Assay for Glutathione S-Transferase (GSTA2) using HepaRG (AID 2283497)
How it was run: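 qRT-PCR readout of GSTA2 transcript, normalized to three housekeeping genes, fitted bidirectionally against 0.5% DMSO baseline. Differentiated HepaRG cells received compound for 48 h at 8 concentrations (top 100 uM, half-log steps).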

[8] = read-out: Glutamate-cysteine ligase catalytic (GCLC), GCLC (gene 2729); experiment: LTEA_HepaRG_GCLC: Life Technologies and Expression Analysis (LTEA) Assay for Glutamate-cysteine ligase catalytic (GCLC) using HepaRG (AID 2283498)
How it was run: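 HepaRG, 48 h exposure, 8-pt half-log series from 100 uM, 0.5% DMSO vehicle; TaqMan qRT-PCR for GCLC mRNA, housekeeping-normalized; bidirectional curve fit vs DMSO baseline.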

[9] = read-out: growth arrest and DNA damage 45 (GADD45G), GADD45G (gene 10912); experiment: LTEA_HepaRG_GADD45G: Life Technologies and Expression Analysis (LTEA) Assay for growth arrest and DNA damage 45 (GADD45G) using HepaRG (AID 2283499)
How it was run: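 HepaRG, 48 h exposure, top 100 uM, half-log 8-point series, 0.5% DMSO vehicle, duplicates. Readout: GADD45G transcript by qRT-PCR (Fluidigm array), housekeeping-normalised (ACTB/GAPDH/POLR2A). Bidirectional curve fit vs DMSO baseline.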

Sequence of Cytochrome P450 3A7 (Homo sapiens) (P24462 whole entry, looked up): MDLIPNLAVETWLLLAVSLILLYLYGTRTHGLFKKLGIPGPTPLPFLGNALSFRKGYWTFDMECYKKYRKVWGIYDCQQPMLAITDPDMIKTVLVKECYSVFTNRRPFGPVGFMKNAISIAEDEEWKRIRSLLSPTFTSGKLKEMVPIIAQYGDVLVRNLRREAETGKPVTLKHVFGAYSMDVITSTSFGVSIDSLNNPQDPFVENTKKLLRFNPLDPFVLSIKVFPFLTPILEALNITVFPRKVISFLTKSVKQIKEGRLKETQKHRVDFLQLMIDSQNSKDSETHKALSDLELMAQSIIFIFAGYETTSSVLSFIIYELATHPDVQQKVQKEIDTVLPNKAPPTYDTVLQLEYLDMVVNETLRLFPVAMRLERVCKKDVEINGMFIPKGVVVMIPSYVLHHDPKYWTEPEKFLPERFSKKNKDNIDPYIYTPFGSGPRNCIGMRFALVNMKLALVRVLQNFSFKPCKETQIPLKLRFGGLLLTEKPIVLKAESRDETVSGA

Structure (SMILES): C=CCOC(=O)C(C)(C)OC(=O)c1cc(-n2c(=O)cc(C(F)(F)F)n(C)c2=O)ccc1Cl
- outcome [1]: inactive
- AC50 [2]: 11 µM (active)
- outcome [3]: inactive
- outcome [4]: inactive
- outcome [5]: inactive
- outcome [6]: inactive
- outcome [7]: inactive
- outcome [8]: inactive
- outcome [9]: inactive

Structure (SMILES): CCNP(=S)(OC)O/C(C)=C/C(=O)OC(C)C (stereo unspecified)
- outcome [1]: inactive
- AC50 [2]: 4.03 µM (active)
- outcome [3]: inactive
- outcome [4]: inactive
- outcome [5]: inactive
- outcome [7]: inactive
- outcome [8]: inactive
- outcome [9]: inactive

Structure (SMILES): CCNC(=O)NC(=O)C(C#N)=NOC
- outcome [1]: inactive
- outcome [2]: inactive
- outcome [3]: inactive
- outcome [4]: inactive
- outcome [7]: inactive
- AC50 [8]: 9.92 µM (active)
- outcome [9]: inactive

Structure (SMILES): N#Cc1c[nH]cc1-c1cccc2c1OC(F)(F)O2
- AC50 [1]: 50 µM (active)
- outcome [2]: inactive
- outcome [3]: inactive
- AC50 [4]: 50 µM (active)
- AC50 [5]: 84.8 µM (active)
- AC50 [6]: 69.9 µM (active)
- AC50 [7]: 85.6 µM (active)
- outcome [8]: inactive
- outcome [9]: inactive

Structure (SMILES): COP(=S)(OC)SCn1nnc2ccccc2c1=O
- outcome [1]: inactive
- outcome [2]: inactive
- outcome [3]: inactive
- outcome [4]: inactive
- outcome [5]: inactive
- outcome [6]: inactive
- outcome [7]: inactive
- outcome [8]: inactive
- outcome [9]: inactive

Structure (SMILES): CCOC(=O)C(C)OC(=O)c1cc(Oc2ccc(C(F)(F)F)cc2Cl)ccc1[N+](=O)[O-] (stereo unspecified)
- AC50 [1]: 18.7 µM (active)
- AC50 [2]: 5.9 µM (active)
- AC50 [3]: 27.5 µM (active)
- AC50 [4]: 14.5 µM (active)
- AC50 [5]: 0.414 µM (active)
- AC50 [7]: 84.3 µM (active)
- outcome [8]: inactive
- AC50 [9]: 3.82 µM (active)

Structure (SMILES): O=C(Nc1ccccc1-c1ccc(Cl)cc1)c1cccnc1Cl
- outcome [1]: inactive
- outcome [2]: inactive
- outcome [3]: inactive
- AC50 [4]: 33.9 µM (active)
- outcome [5]: inactive
- outcome [7]: inactive
- outcome [8]: inactive
- outcome [9]: inactive

Structure (SMILES): CCOP(=S)(OCC)Oc1nc(Cl)n(C(C)C)n1
- outcome [1]: inactive
- outcome [2]: inactive
- outcome [3]: inactive
- outcome [4]: inactive
- AC50 [5]: 35.9 µM (active)
- outcome [7]: inactive
- outcome [8]: inactive
- outcome [9]: inactive

Structure (SMILES): CC1(C)CON(Cc2ccccc2Cl)C1=O
- outcome [1]: inactive
- AC50 [2]: 1.47 µM (active)
- outcome [3]: inactive
- outcome [4]: inactive
- outcome [5]: inactive
- outcome [6]: inactive
- outcome [7]: inactive
- outcome [8]: inactive
- outcome [9]: inactive

Structure (SMILES): CO/N=C(/C1=NOCCO1)c1ccccc1Oc1ncnc(Oc2ccccc2Cl)c1F
- AC50 [1]: 12.7 µM (active)
- AC50 [2]: 12.4 µM (active)
- AC50 [3]: 23.3 µM (active)
- AC50 [4]: 19.8 µM (active)
- AC50 [5]: 20.5 µM (active)
- AC50 [7]: 28.4 µM (active)
- outcome [8]: inactive
- AC50 [9]: 18.4 µM (active)

Structure (SMILES): CCSC(=O)N1CCCCCC1
- outcome [1]: inactive
- outcome [2]: inactive
- outcome [3]: inactive
- outcome [4]: inactive
- outcome [5]: inactive
- outcome [7]: inactive
- outcome [8]: inactive
- outcome [9]: inactive

Structure (SMILES): CC1(C)C(C=C(Cl)Cl)C1C(=O)OC(C#N)c1cccc(Oc2ccccc2)c1 (stereo unspecified)
- outcome [1]: inactive
- outcome [2]: inactive
- outcome [3]: inactive
- outcome [4]: inactive
- outcome [5]: inactive
- outcome [7]: inactive
- outcome [8]: inactive
- outcome [9]: inactive

Structure (SMILES): COCc1cnc(C2=NC(C)(C(C)C)C(=O)N2)c(C(=O)O)c1 (stereo unspecified)
- outcome [1]: inactive
- outcome [2]: inactive
- outcome [3]: inactive
- outcome [4]: inactive
- outcome [5]: inactive
- outcome [7]: inactive
- outcome [8]: inactive
- outcome [9]: inactive

Structure (SMILES): CNC(=O)N(C)c1nnc(C(C)(C)C)s1
- outcome [1]: inactive
- outcome [2]: inactive
- outcome [3]: inactive
- outcome [4]: inactive
- outcome [5]: inactive
- outcome [7]: inactive
- outcome [8]: inactive
- outcome [9]: inactive

Structure (SMILES): CCC(C)n1c(=O)[nH]c(C)c(Br)c1=O (stereo unspecified)
- outcome [1]: inactive
- outcome [2]: inactive
- AC50 [3]: 20.4 µM (active)
- AC50 [4]: 24.6 µM (active)
- AC50 [5]: 7.06 µM (active)
- AC50 [6]: 23.7 µM (active)
- AC50 [7]: 50 µM (active)
- outcome [8]: inactive
- AC50 [9]: 30.4 µM (active)

Structure (SMILES): CCN(CC)C(=O)C(C)Oc1cccc2ccccc12 (stereo unspecified)
- outcome [1]: inactive
- AC50 [2]: 80.2 µM (active)
- outcome [3]: inactive
- AC50 [4]: 70.4 µM (active)
- AC50 [5]: 78.3 µM (active)
- AC50 [6]: 35.5 µM (active)
- outcome [7]: inactive
- outcome [9]: inactive

Structure (SMILES): N#CN=C1SCCN1Cc1ccc(Cl)nc1
- outcome [1]: inactive
- outcome [2]: inactive
- outcome [3]: inactive
- outcome [4]: inactive
- outcome [5]: inactive
- outcome [7]: inactive
- outcome [8]: inactive
- outcome [9]: inactive

Structure (SMILES): O=c1n(Cl)c(=O)n(Cl)c(=O)n1Cl
- outcome [1]: inactive
- outcome [2]: inactive
- outcome [3]: inactive
- outcome [4]: inactive
- outcome [5]: inactive
- outcome [7]: inactive
- outcome [8]: inactive
- outcome [9]: inactive

Structure (SMILES): Cc1cnc(C2=NC(C)(C(C)C)C(=O)N2)c(C(=O)O)c1 (stereo unspecified)
- outcome [1]: inactive
- outcome [2]: inactive
- outcome [3]: inactive
- outcome [4]: inactive
- outcome [5]: inactive
- outcome [7]: inactive
- outcome [8]: inactive
- outcome [9]: inactive
